High-throughput results deposited in PubChem by Sanford-Burnham Center for Chemical Genomics.
PHOSPHO1 block: PubChem AID 1565 | Phosphoethanolamine/phosphocholine phosphatase (Homo sapiens), Q8TCT1 | recombinant PHOSPHO1, absorbance phosphatase assay | inhibition, % at 13.3 µM | 1.1% of 290,000 active; in the data active means inhibition above about 60%
Target sequence (Q8TCT1 whole entry, looked up): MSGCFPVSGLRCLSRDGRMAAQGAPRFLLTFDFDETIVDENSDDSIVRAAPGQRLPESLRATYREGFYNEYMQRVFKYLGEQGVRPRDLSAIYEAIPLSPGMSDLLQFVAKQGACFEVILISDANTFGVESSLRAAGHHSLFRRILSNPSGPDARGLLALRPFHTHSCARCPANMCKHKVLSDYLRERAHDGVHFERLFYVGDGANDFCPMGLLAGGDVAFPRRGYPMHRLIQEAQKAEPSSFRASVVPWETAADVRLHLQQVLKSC
PABP FP inh: PABP poly(A) RNA binding inhibitors, primary screen, biochemical, fluorescence polarization, uHTS. Polyadenylate-binding protein 1 (Homo sapiens), P11940. 1% of 290,000 active. inhibition, % at 35 µM;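 further: calls also rest on retests at 20 µM and on dose response follow-up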
MLLE-PAM2 inh: inhibitors of PABP1 MLLE–PAM2 peptide binding, primary screen, biochemical, fluorescence polarization, FITC-PAM2, GST-MLLE | Polyadenylate-binding protein 1 (Homo sapiens), P11940 | 0.36% of 360,000 active | inhibition, % at 20 µM | AID 588489, 2011; in the data active means inhibition above about 35%, passing the limit was not always enough;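 further: plate controls were DMSO wells with GST-MLLE for no effect and wells lacking GST-MLLE protein for full effect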
CRFR2-BP antag: antagonists of CRF-BP/CRF-R2 complex, primary screen, cell-based, HEK293, calcium dye fluorescence, uHTS | 0.59% of 350,000 active | CRF-induced calcium fluorescence | AID 588475, 2011 | inhibition, % at 11.8 µM;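 active means inhibition of the ligand-induced calcium signal above about 50% at the single tested concentration, limit read from the data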
eIF4H FP inh: human eIF4H binding inhibitors, primary screen, translation initiation inhibitor project, biochemical, uHTS, fluorescence polarization | eIF4H fluorescence polarization binding assay | 0.94% of 290,000 active | Eukaryotic translation initiation factor 4H (Homo sapiens), Q15056 | AID 2012, 2009 | inhibition, % at 35 µM;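 further: calls also rest on retests at 20 µM and on dose response follow-up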
The depositor's hits bear a star; x = no result shown; + = active, no number. Hits are enriched below; roughly 2.6% of the tested compounds scored in any of these assays. Unless noted, how the calls were made is not given here.

SMILES | PHOSPHO1 block | PABP FP inh | MLLE-PAM2 inh | CRFR2-BP antag | eIF4H FP inh
O=C(NCc1csc(-c2cccs2)n1)c1ccccc1 | -5.9 | 8.5 | -3.2 | 77.3* | 6.9
O=C(/C=C/c1ccco1)N(c1ccccn1)c1ccccn1 | -29.1 | 13.7 | 16.6 | -3.5 | 100.7*
S=C(NC1CCCCC1)N1CCOCCOCCN(C(=S)NC2CCCCC2)CCOCCOCC1 | 5.0 | 1.7 | -119.0 | 115.1* | 5.3
CCN(C(=O)COC(=O)Cc1cccc2ccccc12)C1CCS(=O)(=O)C1 (centres undefined) | x | x | 5.2 | 121.6* | x
N#C/C(=C\c1ccc(Sc2nc3ccccc3[nH]2)o1)c1ccccc1 | 35.6 | -2.0 | -73.4 | -6.5 | -8.1
Cc1sc2ccccc2c1CNC[C@H]1O[C@@H](n2cnc(C(N)=O)n2)[C@H](O)[C@@H]1O | x | x | -2.6 | 0.0 | x
C/C=C/c1cccc(-c2nc(C(=O)NC3CCCC3)cc3c2[C@@H](CCO)N(S(=O)C(C)(C)C)C3)c1 (some centres undefined) | x | x | -12.3 | x | x
N#Cc1c(C(F)(F)F)cc(-c2ccc(Cl)cc2)[nH]c1=O | -0.3 | -7.7 | -1.2 | 62.6* | -11.9
CCn1cnc2c1c(=O)n(CC(=O)NCC(F)(F)F)c(=O)n2Cc1ccccc1 | -43.4 | + | -53.9 | -26.7 | 99.2*
CCCCOc1ccc(CSc2nc(C)[nH]c2[N+](=O)[O-])cc1[N+](=O)[O-] | 60.8* | -1.1 | -6.0 | 2.9 | 12.3
O=C1/C(=C/c2ccco2)CCc2ccccc21 | -2.0 | -0.7 | 0.2 | 1.4 | 81.3
Cc1ccc(C(=O)Nc2nc3ccccc3c(=O)s2)cc1 | 8.6 | -8.0 | 46.0* | -28.1 | 4.3
CCCCCc1c(O)nc(SCCN(CC)CC)[nH]c1=O | 32.5 | 76.1* | 5.7 | -4.4 | +
Cc1ccc(SC(C)C(=O)Nc2cccnc2)cc1 (centres undefined) | 60.1* | 12.8 | 9.4 | -10.9 | 1.9
CN(C)CCNC(=O)c1cccc(-c2cc(NC=O)c3ncc(-c4cccc(C(F)(F)F)c4)n3c2)c1 | x | x | -28.6 | x | x
COc1cc(CNC[C@H]2O[C@@H](n3cc(C)c(=O)[nH]c3=O)C[C@@H]2O)ccc1OCc1cccc(Cl)c1 | x | x | 14.6 | 6.3 | x
COc1ccc([C@H]2C[C@@H](O)[C@H](n3cc(COC(=O)c4ccccc4)nn3)CN2C(=O)C2CCCCC2)cc1 | x | x | 3.7 | -5.7 | x
COc1cc2ccccc2cc1C(=O)N1CCN(c2ccccc2O)CC1 | x | x | 1.4 | -11.1 | x
CC(=O)Nc1ccc(S(=O)(=O)N2CCN(c3nnnn3-c3ccccc3)CC2)cc1 | 5.0 | -4.0 | 6.6 | 102.1* | -7.8
CN(c1ccccc1)c1ncnc2c1ncn2C | x | x | 23.8 | -2.6 | x
COC(=O)c1cc2occc2n1Cc1ccc(Cl)cc1 | 64.2* | 9.6 | 5.5 | -7.4 | -2.0
c1cc(-c2cc3nc(NC4CCCCC4)ccn3n2)ccc1OCCN1CCOCC1 | x | x | -6.7 | x | x
O=C(Nc1ccc(Cl)c(Cl)c1)Nc1ccccc1C(=O)O | 14.8 | -2.0 | 15.7 | 58.9* | 2.4
Cn1nnnc1SCC(=O)Nc1ncc(C(F)(F)F)cc1Cl | x | x | -16.8 | 0.6 | x
c1ccc2sc(SN3CCOCC3)nc2c1 | 65.8* | -8.4 | 4.6 | -4.5 | -4.2
SMILES | PHOSPHO1 block | PABP FP inh | MLLE-PAM2 inh | CRFR2-BP antag | eIF4H FP inh
CC(C)[C@H](NC(=O)N1CCn2c1nc1ccccc12)C(=O)NC1CCCCC1 | 26.6 | 3.6 | 6.7 | 0.8 | -6.1
CCCCCc1c(O)nc(SCCN(C)C)[nH]c1=O | -24.7 | 1.0 | 1.8 | 1.0 | -7.8
Oc1ccc(C=Nc2ccccc2-c2nc3ccccc3[nH]2)c(O)c1 | 6.6 | 8.1 | -7.9 | -29.6 | 2.9
CCOC(=O)c1cc(CC)sc1/N=C/C1=C(O)CCCC1=O | -3.9 | + | 13.6 | 24.9 | 71.9
N#C/C(=C\c1ccc(OCc2ccc(Br)cc2)cc1)C(=O)Nc1cccc(C(=O)O)c1 | -71.8 | -0.4 | 8.6 | -2.8 | 4.5
COc1cccc(CN(C)CC(=O)Nc2ccccc2C(=O)NC2CC2)c1 | x | x | 88.6* | -2.4 | x
CCOC(=O)c1sc(NC(=O)/C=C/c2ccccc2)nc1C | -13.0 | 115.3 | 26.2 | -1.7 | 11.3*
O=C(NCC1CC1)C1Cc2c(-c3ccccc3Oc3ccccc3)ccnc2O1 (centres undefined) | x | x | 1.7 | x | x
